“And” between values parts separate entries of the source, which are not always exact repeats. Identical values can stand only once. Inconclusive results are not listed. Values without a mark were called inactive. The source made the active and inactive calls. The call rests on the fitted dose curve; in most records, active means well fitted cell-killing curve with a large enough effect in the repeat runs; inconclusive means weak or mixed curves, or effect the other way; inactive means no such curve, though single readings can be large or run the other way. Positions of bridges follow the written chain, without caps; N, C: chain ends. Non-standard residues stand in square brackets, D forms with d. Residues, ends and D or L forms follow the SMILES beside them. *: point of attachment. X1 = CC[C@@H](C)[C@@H](N)C1=N[C@H](C(=O)*)CS1; d(aIle) = CC[C@H](C)[C@@H](N)C(=O)O; dOrn = NCCC[C@@H](N)C(=O)O
Assay: qHTS assay for identifying genotoxic compounds that show differential cytotoxicity against isogenic chicken DT40 cell lines with known DNA damage response pathways - wild type cell line (AID 743012); further: nearly all actives have a fitted effect of over 60% in size
Details: DT40 wild type chicken cells viability, CellTiter-Glo, 40 h; series mostly up to 68.4 µM; activity change, negative = cytotoxicity: at the top concentration
Summary of the method: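 Wild-type DT40 cells (300/well) exposed to compounds for 40 hours at 37 C/5% CO2. Viability read by CellTiter-Glo luminescence after 30 min at room temperature.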
On the % scale 0 is the no-effect control and ±100 the full control effect; potency means the concentration at half of the fitted maximal effect.

Row | SMILES | Potency | activity change, negative = cytotoxicity
1 | CCN1CCCC1CNC(=O)c1cc(S(=O)(=O)CC)ccc1OC (stereo not given) | inactive | 
2 | Cc1cc(N)c2ccccc2[n+]1CCCCCCCCCC[n+]1c(C)cc(N)c2ccccc21 | 2.54 µM (active) | 
3 | CC[C@@H](C)[C@H](N)C(=O)O |  | 3.96%
4 | CCCCCCCCCCCCN1CCCC1=O | 24.3 µM (active) | 
5 | CC1(C)C[C@@H]1C(=O)N/C(=C\CCCCSC[C@H](N)C(=O)O)C(=O)O | inactive | 
6 | CC12CCC(C[N+](C)(CCC[N+](C)(C)C)C1)C2(C)C (stereo not given) |  | 11.4%
7 | O=C1c2ccccc2-c2n[nH]c3cccc1c23 | 9.44 µM (active) | 
8 | CO[C@H](C(=O)[C@@H](O)[C@@H](C)O)C1Cc2cc3cc(O[C@H]4C[C@@H](O[C@H]5C[C@@H](O)[C@H](O)[C@@H](C)O5)[C@@H](O)[C@@H](C)O4)c(C)c(O)c3c(O)c2C(=O)[C@H]1O[C@H]1C[C@@H](O[C@H]2C[C@@H](O[C@H]3C[C@](C)(O)[C@H](O)[C@@H](C)O3)[C@H](O)[C@@H](C)O2)[C@H](O)[C@@H](C)O1 (stereo not given in full) | 94.4 nM (active) and 47.3 nM (active) | 
9 | O=C1c2c(O)cccc2[C@H]([C@@H]2O[C@H](CO)[C@@H](O)[C@H](O)[C@H]2O)c2cc(CO)cc(O)c21 | inactive | 
10 | O=C(O)CCCC/C=C(\c1ccccc1)c1cccnc1 |  | 14.5%
11 | CC[C@@H](C)[C@@H](N)C1=N[C@H](C(=O)N[C@@H](CC(C)C)C(=O)N[C@@H](CCC(=O)O)C(=O)N[C@@H](C(=O)N[C@@H]2CCCCNC(=O)[C@@H](CC(N)=O)NC(=O)[C@@H](CC(=O)O)NC(=O)[C@@H](Cc3cnc[nH]3)NC(=O)[C@@H](Cc3ccccc3)NC(=O)[C@@H]([C@H](C)CC)NC(=O)[C@@H](CCCN)NC2=O)[C@@H](C)CC)CS1 (X1-LE[d(aIle)][dK][dOrn][dI][dF][dH][dD][dN]; lactam 4-C) | inactive | 
12 | NC(=S)NS(=O)(=O)c1ccc(N)cc1 |  | 0.97%
13 | CO[C@H]1C[C@@H]2CC[C@@H](C)[C@@](O)(O2)C(=O)C(=O)N2CCCC[C@H]2C(=O)O[C@H]([C@H](C)C[C@@H]2CC[C@@H](O)[C@H](OC)C2)CC(=O)[C@H](C)C=C(C)[C@@H](O)[C@@H](OC)C(=O)[C@H](C)C[C@H](C)/C=C/C=CC=C1C | 2.4 nM (active) and 3 nM (active) | 
14 | CC(=O)[C@]1(O)Cc2c(O)c3c(c(O)c2[C@@H](O[C@H]2C[C@H](N)[C@H](O)[C@H](C)O2)C1)C(=O)c1ccccc1C3=O | 0.0211 µM (active) | 
15 | O=C1[O][Bi][O]c2ccccc21 |  | 5.54%
16 | N=C(N)n1cccn1 |  | 7.16%
17 | CCc1ncnc2cc(OC)c(OC)cc12 |  | -8.46%
18 | C=CC1=C(C(=O)O)N2C(=O)[C@@H](NC(=O)/C(=N\O)c3csc(N)n3)[C@H]2SC1 (stereo in doubt) | inactive | 
19 | CC(=O)N[C@@H](C=O)[C@H](O)[C@H](O)[C@@H](O)CO | inactive | 
20 | CNCC(=O)N[C@@H](CCCN=C(N)N)C(=O)N[C@H](C(=O)N[C@@H](Cc1ccc(O)cc1)C(=O)N[C@H](C(=O)N[C@@H](Cc1cnc[nH]1)C(=O)N1CCC[C@H]1C(=O)N[C@@H](C)C(=O)O)C(C)C)C(C)C |  | 14.8%
21 | CCCOC(=O)c1ccccc1O |  | 22.7%
22 | CC(C)(S)C(=O)N[C@@H](CS)C(=O)O | inactive | 
23 | CCCCCCCC/C=C\CCCCCCCC(=O)N(CCO)CCO | 15.3 µM (active) | 
24 | N#Cc1c(N(CC(=O)O)CC(=O)O)sc(C(=O)O)c1CC(=O)O |  | 3.75%
25 | CC(C)c1ccc2sc3ccccc3c(=O)c2c1 | 48.6 µM (active) | 

From PubChem BioAssay (Tox21)
